Measured values reported in PubChem BioAssay.

test system: not listed separately; experiment: mitochondrial membrane potential change in A549 cells, profiling panel, cell-based, JC-1 fluorescence, basal, 24 h, 100 nL (AID 1138); conditions: higher = more signal;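 note: A549 lung adenocarcinoma cells under basal conditions with no added stimulus; test concentration not given here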

| Structure (SMILES) | z-score |
| --- | --- |
| COCCOC(=O)N1C(=O)[C@@]2(c3cc(C#CCNC(N)=O)ccc31)[C@H](c1ccc(OCCO)cc1)N1[C@H](c3ccccc3)[C@H](c3ccccc3)OC(=O)[C@H]1[C@@H]2C(=O)NC[C@H](O)c1ccccc1 | -1.19 |
| C=C[C@@H](C)[C@H](O)c1ccc(OCCO)cc1 | 0.41 |
| CC(=O)N1CC(C(O)C2C=CC3C(=O)NC(=O)C3N2Nc2ccc(Cl)cc2Cl)c2ccccc21 (configuration not stated) | 0.125 |
| Nc1cc(Br)ccc1C(=O)O | 1.28 |
| C=C(CCCC)/C(=C/C[C@H](OC(C)=O)c1ccc(OCCO)cc1)c1cc(C(=O)OC)ccc1OC | 1.78 |
| C=C(COC)/C(=C/C[C@H](OC(C)=O)c1cccc(OCCO)c1)c1cnc2ccccc2c1 | 1.05 |
| C=CCNC(=O)[C@H]1[C@@H]2C(=O)O[C@@H](c3ccccc3)[C@@H](c3ccccc3)N2[C@@H](c2ccc(OCCO)cc2)[C@]12C(=O)N(C(=O)OCCOC)c1ccc(C#Cc3ccc(OC)cc3)cc12 | -1.59 |

test system: Lefty1; experiment: Lefty1 binders on small-molecule microarrays, primary screen, biochemical, small-molecule microarray, 635/667 nm fluorescence (AID 1139); conditions: small-molecule microarray binding, fluorescence 635/667; higher = more signal

| Structure (SMILES) | composite z-score |
| --- | --- |
| CN1C=C(C(=O)OCCS(C)(=O)=O)C(C(=O)OCCS(C)(=O)=O)=CC(c2ccc(CO)cc2)=CC1c1cccs1 (configuration not stated) | 0.644 |
| CS(=O)(=O)CCOC(=O)C1=CC(CCCO)=CC(C2CC2)N(Cc2cccc(OC(F)(F)F)c2)C=C1C(=O)OCCS(C)(=O)=O (configuration not stated) | 0.126 |
| CC(C)[C@H]1NC(=O)[C@@]23C(=O)N[C@@H](Cc4ccccc4)C2[C@H](C)[C@@]2(C)O[C@H]2C3/C=C/C/C=C\CNC(=O)[C@H](Cc2ccccc2)NC1=O (some centres not stated) | 1.57 |
| Cc1ccc(S[C@]2(C(=O)NCc3ccccc3)CC(=O)N(Cc3cc(C(F)(F)F)cc(C(F)(F)F)c3)[C@@H]2c2ccc(CO)cc2I)cc1 | -1.25 |
| CN(C)C(=O)[C@@]1(Cc2ccccc2N=[N+]=[N-])N=C(c2ccc(OCCCO)cc2)O[C@H]1c1ccccc1 | -0.442 |
| COCC1=C2[C@@H](CCc3ccccc3)OB(O)C[C@@H]2[C@@H]2C(=O)N(C)C(=O)[C@@H]2C1 | 0.0961 |
| O=C1C2C=CC(C(O)c3ccco3)N(Nc3ccccc3)C2C(=O)N1c1ccccc1 (configuration not stated) | -0.907 |
| NC(=O)[C@H]1[C@@H]2C(=O)O[C@@H](c3ccccc3)[C@@H](c3ccccc3)N2[C@@H](c2ccc(O)cc2)[C@]12C(=O)Nc1ccc(C#CC3=CCCCC3)cc12 | 0.542 |
| C=C(/C(=C/C[C@@H](OC(=O)c1ccncc1)c1cccc(OCCO)c1)c1cnc2ccccc2c1)C(C)C | 1.2 |
| CC(C)[C@H]1NC(=O)[C@@]23C(=O)N[C@@H](Cc4ccccc4)C2[C@H](C)[C@@]2(C)O[C@H]2C3/C=C/CCC/C=C/CNC(=O)[C@H](Cc2ccccc2)NC1=O (some centres not stated) | 1.03 |
| C=C(COC)/C(=C/C[C@@H](OC(C)=O)c1ccc(CO)o1)c1cc(C(=O)OC)ccc1OC | 0.933 |
| C=CCC(OC(C)=O)[C@@H]1[C@@H](N(Cc2cccc3ccccc23)C(=O)Cc2ccc(F)cc2)c2cc(OCCCO)ccc2N1C(=O)c1ccc(-c2ccccc2)cc1 (some centres not stated) | -0.62 |
| CC(=O)NCCCC[C@@H]1NC(=O)[C@H]2C[C@@H](C(=O)NCCCCCNC(=O)CS)[C@@H](c3cccc(OCCO)c3)N2C1=O | 0.157 |
| COCCOC(=O)N1C(=O)[C@@]2(c3cc(C#CCC(C(=O)OC)C(=O)OC)ccc31)[C@H](c1ccc(O)cc1)N1[C@H](c3ccccc3)[C@H](c3ccccc3)OC(=O)[C@H]1[C@@H]2C(=O)NC[C@H](O)c1ccccc1 | 0.222 |
| Cc1ccccc1C(O)C1C=CC2C(=O)N(c3ccccc3)C(=O)C2N1Nc1ccc([N+](=O)[O-])cc1 (configuration not stated) | 0.0122 |
| Cc1cccc([C@H]2C[C@H]3C(Br)=C[C@@H]2C(=O)[C@]32CO2)c1 | 0.154 |
| CCOC(=O)C=Cc1ccccc1O | 0.175 |
| CCOC(=O)C1=CCC(c2ccccc2)N(S(=O)(=O)c2ccc([N+](=O)[O-])cc2)C1 (configuration not stated) | -0.111 |

| Structure (SMILES) | composite z-score |
| --- | --- |
| C=C(CCCC)C(=O)CC[C@@H](OC(=O)c1cccnc1)c1ccc(OCCO)cc1 | 1.57 |
| CC(C)C[C@@H]1NC(=O)CNC(=O)[C@@]23C(=O)N[C@@H](Cc4ccccc4)C2[C@H](C)[C@@]2(C)O[C@H]2C3/C=C/C/C=C\CNC1=O (some centres not stated) | 1.07 |
| [N-]=[N+]=Nc1ccccc1C[C@@]1(C(=O)O)N=C(c2ccc(OCCCO)cc2)O[C@@H]1c1ccccc1N=[N+]=[N-] | -0.817 |
| CCCCC(=O)N(CCN1CCOCC1)[C@@H]1CC(C(=O)NCCO)=C[C@H](Oc2c(I)cc(CO)cc2OC)[C@H]1O | 0.612 |
| COc1ccc(C#Cc2ccc3c(c2)[C@]2(C(=O)N3)[C@H](C(=O)N3CCCCCCC3)[C@H]3C(=O)O[C@H](c4ccccc4)[C@H](c4ccccc4)N3[C@@H]2c2ccc(O)cc2)cc1 | 0.942 |
| CCOC(=O)C1=C[C@@H](c2ccccc2)N(S(=O)(=O)c2ccc(C)cc2)[C@H]1c1ccccc1 | 0.543 |
| COCCOC(=O)N1C(=O)[C@@]2(c3cc(C#CCCO)ccc31)[C@H](C(N)=O)[C@H]1C(=O)O[C@H](c3ccccc3)[C@H](c3ccccc3)N1[C@@H]2c1ccc(OCCO)cc1 | 0.794 |
| C=C(/C(=C/C[C@@H](OC(C)=O)c1ccc(CO)o1)c1cc(C(=O)OC)ccc1OC)C(C)C | 0.564 |
| CCCCCCCCCCC(O)C1C=CC2C(=O)N(C)C(=O)C2N1Nc1cc(OC)c(OC)c(OC)c1 (configuration not stated) | -0.946 |
| C=CCC(OC(C)=O)[C@@H]1[C@@H](N(Cc2ccc(-c3ccccc3)cc2)C(=O)Cc2ccc(F)cc2)c2cc(OCCCO)ccc2N1C(=O)Cc1ccc2ccccc2c1 (some centres not stated) | -0.0639 |
| COCCOC(=O)N1C(=O)[C@@]2(c3cc(C#CCNC(N)=O)ccc31)[C@H](c1ccc(OCCO)cc1)N1[C@H](c3ccccc3)[C@H](c3ccccc3)OC(=O)[C@H]1[C@@H]2C(=O)NC[C@H](O)c1ccccc1 | 1.16 |
| C=C[C@@H](C)[C@H](O)c1ccc(OCCO)cc1 | -1.19 |
| CC(=O)N1CC(C(O)C2C=CC3C(=O)NC(=O)C3N2Nc2ccc(Cl)cc2Cl)c2ccccc21 (configuration not stated) | -0.216 |
| Nc1cc(Br)ccc1C(=O)O | -0.0916 |
| C=C(CCCC)/C(=C/C[C@H](OC(C)=O)c1ccc(OCCO)cc1)c1cc(C(=O)OC)ccc1OC | 0.929 |
| C=C(COC)/C(=C/C[C@H](OC(C)=O)c1cccc(OCCO)c1)c1cnc2ccccc2c1 | 1.53 |
| C=CCNC(=O)[C@H]1[C@@H]2C(=O)O[C@@H](c3ccccc3)[C@@H](c3ccccc3)N2[C@@H](c2ccc(OCCO)cc2)[C@]12C(=O)N(C(=O)OCCOC)c1ccc(C#Cc3ccc(OC)cc3)cc12 | 0.544 |
